Reference: PubChem BioAssay (NCATS)
Unmarked numbers belong to inactive results. Inconclusive results are not listed. Some of the results follow. The source made the active and inactive calls. Unless noted, calls come from the whole dose curve; as a rule, active = well fitted curve in the direction sought with a large enough effect; inconclusive = small, poorly fitted or top-dose-only effect, or another doubt; inactive = no such curve, though single readings can be large; an effect the other way counts as inactive or inconclusive.

Assays:
[1] = qHTS assay for cell viability of HEK293 cells (AID 743288); details: ATP luminescence (CellTiter-Glo), 18 h; max response: active compounds read low; note: % is set by controls: 0 for no effect and ±100 for the full control effect; nearly all actives have a fitted effect of over 50% in size
Summary of the method: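 Quantitative high-throughput screen: compounds were pinned onto parental HEK293 cells (2,000 per well) after a minimum 5 h settling at 37 C, incubated 18 h at 37 C, and intracellular ATP measured by luciferase luminescence.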

[2] = qHTS assay for cell viability of the p53RE-bla HCT-116 cell line (AID 743292); note: % is set by controls: 0 for no effect and ±100 for the full control effect; nearly all actives have a fitted effect of over 55% in size
Summary of the method: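 CellSensor p53RE-bla HCT-116 cells, 4,000/well, preincubated 5 h at 37 C, then exposed to compounds in DMSO for 16 h at 37 C. Viability read as CellTiter-Glo luminescence (intracellular ATP) after 30 min at room temperature.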

[3] = qHTS assay for small molecule activators of the human pregnane X receptor (PXR) signaling pathway (AID 720659; call rule not given here; note: 0% is about no effect)
[4] = molecular target: Phosphoglycerate kinase, glycosomal (Trypanosoma brucei brucei) (UniProt P07378); experiment: qHTS for inhibitors of Phosphogylcerate Kinase: Hit Validation Screen (AID 686980); details: TbPGK coupled GAPDH assay, Kinase-Glo luminescence; note: potency is the fitted concentration of half-maximal effect; nearly all actives have a fitted effect of over 65% in size
Summary of the method: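 Recombinant glycosomal PGK reaction used 1,3-bisphosphoglycerate generated in-well by GAPDH (100nM final) in 100mM TEA pH 7.6, 5mM MgCl2, 0.01% Tween-20. After 60 minutes at room temperature, ATP was read by Kinase-Glo Plus luminescence end-point.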

[5] = molecular target: DNA polymerase iota (Homo sapiens) (UniProt Q9UNA4); experiment: qHTS for Inhibitors of Polymerase Iota: Confirmatory Assay for Cherry-picked Compounds (AID 720496); details: Pol iota primer extension, TAMRA/BHQ fluorescence; note: potency is the fitted concentration of half-maximal effect
Summary of the method: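 Extension of a quenched TAMRA-reporter/BHQ-2-template DNA substrate (50 nM) by 10 nM Pol iota after 15 min compound preincubation. Strand-displacement fluorescence (525/598 nm) was read kinetically at 0 and 10 min. Buffer-only wells served as negative control.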

[6] = molecular target: Bifunctional 3'-5' exonuclease/ATP-dependent helicase WRN (Homo sapiens) (UniProt Q14191); experiment: qHTS for Inhibitors of WRN Helicase: Confirmatory Assay for Cherry-picked Compounds. (AID 720497); details: WRN helicase DNA unwinding, fluorescence kinetic; note: potency is the fitted concentration of half-maximal effect; nearly all actives have a fitted effect of over 65% in size
Description: (§1) Inhibition of DNA repair is proposed as a strategy for combating cancer. Synthetic lethality is an approach that exploits preexisting DNA repair deficiencies in certain tumors to develop inhibitors of DNA repair pathways that compensate for the tumor-associated DNA repair deficiency. […] A 1536-well format, fluorescence based, high-throughput screen (AID 651768) has been developed in collaboration with the Brosh Laboratory at the National Institute of Aging (NIA) to screen for inhibitors of the WRN. […]
Three microliter of reagents (buffer in columns 3 and 4 as negative controls; WRN at 20 nM final concentration in columns 1 and 2 as positive controls; columns 5-48 as test reactions) were dispensed into a 1536-well Greiner black plate via a solenoid-valve based nanoliter dispenser. […] The plates were transferred into a ViewLux CCD imager where the reaction was measured in a kinetic mode using the standard red fluorescence optics (excitation filter 525 nm, emission filter 598 nm). […]

[7] = qHTS for Inhibitors of WRN Helicase: Thiazole Orange DNA Binding Counterscreen (AID 720499);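 note: drop in dye fluorescence marks compound binding to DNA; % is set by controls: 0 for no effect and ±100 for the full control effect; nearly all actives have a fitted effect of over 60% in size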
Summary of the method: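 Unlabeled DNA at 50 nM is mixed with 100 nM thiazole orange, compounds are pin-transferred in, the plate sits 15 min at room temperature, and fluorescence is then read at 480 nm excitation, 530 nm emission.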

[8] = molecular target: DNA polymerase kappa (Homo sapiens) (UniProt Q9UBT6); experiment: qHTS for Inhibitors of Polymerase Kappa: Confirmatory Assay for Cherry-picked Compounds (AID 720501); details: purified Pol-kappa, fluorescent strand-displacement substrate; note: potency is the fitted concentration of half-maximal effect
Summary of the method: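 Human Pol-kappa, dispensed at 10 nM, was preincubated with compounds for 15 min at room temperature. Reactions were started with primer/template substrate (50 nM final) carrying a TAMRA reporter strand and BHQ-2-quenched template, and fluorescence (ex 525/em 598 nm) was read at 0 and 10 min.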

[9] = molecular target: RecQ-like DNA helicase BLM (Homo sapiens) (UniProt P54132); experiment: qHTS for Inhibitors of WRN Helicase: BLM Helicase Counterscreen for WRN Inhibitors (AID 720503); details: Recombinant BLM helicase DNA unwinding, red fluorescence; note: potency is the fitted concentration of half-maximal effect; nearly all actives have a fitted effect of over 60% in size
Description: as §1
Three uL of reaction buffer (25 mM Tris-HCl pH 8.0, 50 mM NaCl, 2 mM MgCl2, 1 mM DTT, 0.01% Tween-20, and 1 nM BLM) was dispensed into a 1536-well Greiner black assay plate via solenoid-valve based nanoliter dispensers. […] The plates were transferred into a ViewLux CCD imager where the reaction was measured in a discontinuous kinetic mode (two reads spaced 15 minutes apart, with intermediate room temperature incubation of the covered assay plate) using the standard red-fluorescence optics (excitation filter 525 nm, emission filter 598 nm). […]

Chain of DNA polymerase kappa (Homo sapiens) (Q9UBT6 whole entry, looked up): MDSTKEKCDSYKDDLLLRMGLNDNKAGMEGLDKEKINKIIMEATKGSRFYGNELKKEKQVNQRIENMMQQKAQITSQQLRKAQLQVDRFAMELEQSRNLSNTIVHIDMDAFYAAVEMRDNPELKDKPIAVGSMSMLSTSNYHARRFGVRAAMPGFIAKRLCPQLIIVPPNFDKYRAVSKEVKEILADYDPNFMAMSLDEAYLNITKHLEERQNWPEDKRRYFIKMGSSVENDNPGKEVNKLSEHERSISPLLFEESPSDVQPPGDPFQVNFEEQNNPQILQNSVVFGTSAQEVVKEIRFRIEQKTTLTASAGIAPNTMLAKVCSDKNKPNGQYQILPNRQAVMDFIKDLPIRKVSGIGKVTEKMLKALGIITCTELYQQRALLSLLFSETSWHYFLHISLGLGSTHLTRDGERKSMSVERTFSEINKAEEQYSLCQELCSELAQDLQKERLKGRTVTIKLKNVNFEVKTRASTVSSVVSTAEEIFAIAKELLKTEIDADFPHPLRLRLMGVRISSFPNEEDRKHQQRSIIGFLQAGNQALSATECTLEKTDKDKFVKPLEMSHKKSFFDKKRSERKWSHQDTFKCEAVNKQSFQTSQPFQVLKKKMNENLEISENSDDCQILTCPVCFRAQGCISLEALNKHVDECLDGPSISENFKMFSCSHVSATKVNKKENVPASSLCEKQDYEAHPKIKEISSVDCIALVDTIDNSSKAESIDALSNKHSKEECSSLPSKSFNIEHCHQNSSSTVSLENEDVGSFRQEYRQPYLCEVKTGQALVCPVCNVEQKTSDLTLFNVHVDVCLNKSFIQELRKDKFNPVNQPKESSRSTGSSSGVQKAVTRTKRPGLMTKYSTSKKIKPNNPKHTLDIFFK
Chain of DNA polymerase iota (Homo sapiens) (Q9UNA4 whole entry, looked up): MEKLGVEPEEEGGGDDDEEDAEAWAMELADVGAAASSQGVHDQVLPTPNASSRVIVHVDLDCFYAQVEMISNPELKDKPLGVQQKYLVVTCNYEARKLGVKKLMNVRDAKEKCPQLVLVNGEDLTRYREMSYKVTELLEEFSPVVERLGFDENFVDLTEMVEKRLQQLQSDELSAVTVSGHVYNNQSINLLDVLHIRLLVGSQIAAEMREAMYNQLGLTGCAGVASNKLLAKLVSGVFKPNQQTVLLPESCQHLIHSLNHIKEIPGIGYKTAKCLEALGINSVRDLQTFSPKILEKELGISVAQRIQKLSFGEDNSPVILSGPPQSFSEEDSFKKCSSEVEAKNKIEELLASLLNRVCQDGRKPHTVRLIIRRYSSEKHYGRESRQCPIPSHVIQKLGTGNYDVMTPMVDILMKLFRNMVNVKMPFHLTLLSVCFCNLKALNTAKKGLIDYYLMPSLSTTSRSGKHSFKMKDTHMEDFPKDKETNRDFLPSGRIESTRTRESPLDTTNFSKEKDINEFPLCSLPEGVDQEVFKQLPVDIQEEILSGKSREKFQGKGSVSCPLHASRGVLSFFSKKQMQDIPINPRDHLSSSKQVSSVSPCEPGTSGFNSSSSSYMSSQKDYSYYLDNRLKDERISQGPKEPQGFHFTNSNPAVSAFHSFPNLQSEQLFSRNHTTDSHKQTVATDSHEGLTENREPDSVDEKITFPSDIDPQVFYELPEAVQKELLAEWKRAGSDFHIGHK
Chain of Phosphoglycerate kinase, glycosomal (Trypanosoma brucei brucei) (P07378 whole entry, looked up): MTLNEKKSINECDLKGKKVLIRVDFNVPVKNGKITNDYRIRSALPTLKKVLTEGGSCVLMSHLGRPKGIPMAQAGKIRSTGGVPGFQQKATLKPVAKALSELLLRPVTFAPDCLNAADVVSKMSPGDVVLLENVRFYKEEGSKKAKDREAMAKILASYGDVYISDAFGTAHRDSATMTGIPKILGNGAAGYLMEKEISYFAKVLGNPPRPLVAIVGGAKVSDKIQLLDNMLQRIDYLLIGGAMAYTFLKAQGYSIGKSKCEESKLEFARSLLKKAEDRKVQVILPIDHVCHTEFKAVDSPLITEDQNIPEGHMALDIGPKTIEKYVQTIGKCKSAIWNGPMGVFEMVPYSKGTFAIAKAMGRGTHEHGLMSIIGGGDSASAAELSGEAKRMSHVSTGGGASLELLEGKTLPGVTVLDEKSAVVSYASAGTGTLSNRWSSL
Chain of RecQ-like DNA helicase BLM (Homo sapiens) (P54132 whole entry, looked up): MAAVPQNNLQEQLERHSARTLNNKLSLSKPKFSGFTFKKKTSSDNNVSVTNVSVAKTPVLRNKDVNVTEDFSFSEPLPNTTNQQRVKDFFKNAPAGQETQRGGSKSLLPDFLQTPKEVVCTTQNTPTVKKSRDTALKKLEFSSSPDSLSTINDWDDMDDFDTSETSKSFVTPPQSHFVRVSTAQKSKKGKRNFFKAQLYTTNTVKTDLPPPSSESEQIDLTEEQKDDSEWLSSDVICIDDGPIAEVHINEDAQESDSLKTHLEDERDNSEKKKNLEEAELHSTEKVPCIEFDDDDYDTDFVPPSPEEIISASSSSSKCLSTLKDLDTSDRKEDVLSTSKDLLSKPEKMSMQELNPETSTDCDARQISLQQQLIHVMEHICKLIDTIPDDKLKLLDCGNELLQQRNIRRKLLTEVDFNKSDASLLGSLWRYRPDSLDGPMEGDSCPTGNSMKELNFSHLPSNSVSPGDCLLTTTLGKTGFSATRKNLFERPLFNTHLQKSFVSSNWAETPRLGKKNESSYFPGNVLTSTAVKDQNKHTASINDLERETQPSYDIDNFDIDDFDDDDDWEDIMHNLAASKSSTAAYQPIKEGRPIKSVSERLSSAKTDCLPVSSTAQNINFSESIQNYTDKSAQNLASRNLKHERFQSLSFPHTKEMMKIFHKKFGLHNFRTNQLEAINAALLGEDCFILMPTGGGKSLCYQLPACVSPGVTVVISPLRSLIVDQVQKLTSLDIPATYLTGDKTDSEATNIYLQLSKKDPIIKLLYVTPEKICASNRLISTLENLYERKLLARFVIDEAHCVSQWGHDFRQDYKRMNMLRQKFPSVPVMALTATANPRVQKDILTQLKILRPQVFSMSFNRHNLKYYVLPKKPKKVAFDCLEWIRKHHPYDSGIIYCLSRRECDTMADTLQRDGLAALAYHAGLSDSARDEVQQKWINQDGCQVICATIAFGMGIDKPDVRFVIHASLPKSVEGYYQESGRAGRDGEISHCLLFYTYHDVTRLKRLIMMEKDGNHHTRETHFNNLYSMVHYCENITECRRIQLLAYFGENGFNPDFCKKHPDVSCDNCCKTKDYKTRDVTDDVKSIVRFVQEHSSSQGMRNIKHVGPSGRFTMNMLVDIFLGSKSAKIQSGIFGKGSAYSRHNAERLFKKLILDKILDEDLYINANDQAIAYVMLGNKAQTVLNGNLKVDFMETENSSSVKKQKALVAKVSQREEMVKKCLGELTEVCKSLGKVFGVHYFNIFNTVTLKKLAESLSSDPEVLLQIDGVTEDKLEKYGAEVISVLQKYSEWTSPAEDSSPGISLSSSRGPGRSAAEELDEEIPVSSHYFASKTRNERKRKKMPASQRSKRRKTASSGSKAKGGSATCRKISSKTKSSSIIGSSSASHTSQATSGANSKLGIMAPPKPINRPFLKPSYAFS
Chain of Bifunctional 3'-5' exonuclease/ATP-dependent helicase WRN (Homo sapiens) (Q14191 whole entry, looked up): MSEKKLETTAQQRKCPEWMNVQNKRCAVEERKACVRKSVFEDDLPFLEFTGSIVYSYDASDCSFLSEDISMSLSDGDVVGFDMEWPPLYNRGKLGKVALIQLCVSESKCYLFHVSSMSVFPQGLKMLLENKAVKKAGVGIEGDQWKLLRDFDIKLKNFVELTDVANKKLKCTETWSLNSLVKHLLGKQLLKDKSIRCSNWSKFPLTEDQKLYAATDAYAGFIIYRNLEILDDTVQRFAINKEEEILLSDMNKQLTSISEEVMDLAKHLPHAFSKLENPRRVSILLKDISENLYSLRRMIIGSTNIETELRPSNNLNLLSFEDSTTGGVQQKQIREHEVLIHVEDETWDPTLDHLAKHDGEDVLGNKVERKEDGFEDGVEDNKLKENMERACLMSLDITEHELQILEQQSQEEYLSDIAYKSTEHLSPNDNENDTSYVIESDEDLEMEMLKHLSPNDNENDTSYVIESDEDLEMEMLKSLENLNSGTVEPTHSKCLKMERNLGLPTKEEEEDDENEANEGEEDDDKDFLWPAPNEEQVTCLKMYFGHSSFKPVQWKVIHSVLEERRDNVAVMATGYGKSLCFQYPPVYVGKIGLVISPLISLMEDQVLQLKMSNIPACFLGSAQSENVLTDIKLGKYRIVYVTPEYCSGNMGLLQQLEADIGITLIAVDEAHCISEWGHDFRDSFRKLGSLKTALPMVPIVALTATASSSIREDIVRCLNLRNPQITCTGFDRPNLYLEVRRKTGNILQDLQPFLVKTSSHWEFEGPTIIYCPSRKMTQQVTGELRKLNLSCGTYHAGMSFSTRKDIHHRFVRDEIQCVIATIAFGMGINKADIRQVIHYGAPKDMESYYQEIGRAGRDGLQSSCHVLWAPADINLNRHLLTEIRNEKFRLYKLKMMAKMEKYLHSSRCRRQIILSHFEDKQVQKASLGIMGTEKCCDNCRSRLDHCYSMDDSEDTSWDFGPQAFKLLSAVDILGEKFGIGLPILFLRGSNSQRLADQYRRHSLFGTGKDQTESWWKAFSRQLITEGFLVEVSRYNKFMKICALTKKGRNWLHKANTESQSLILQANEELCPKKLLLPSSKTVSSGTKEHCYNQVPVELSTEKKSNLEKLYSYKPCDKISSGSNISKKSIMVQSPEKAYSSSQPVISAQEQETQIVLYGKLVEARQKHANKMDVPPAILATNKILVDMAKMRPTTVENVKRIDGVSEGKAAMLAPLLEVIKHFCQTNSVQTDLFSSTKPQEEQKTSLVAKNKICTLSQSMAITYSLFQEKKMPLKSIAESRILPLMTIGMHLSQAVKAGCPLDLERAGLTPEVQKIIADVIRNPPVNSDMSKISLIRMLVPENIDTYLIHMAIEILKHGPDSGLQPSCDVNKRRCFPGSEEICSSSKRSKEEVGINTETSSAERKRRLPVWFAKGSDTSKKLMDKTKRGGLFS

| Compound | max response [1] [%] | Potency [2] | outcome [3] | Potency [4] | Potency [5] | Potency [6] | outcome [7] | Potency [8] | Potency [9] |
| --- | --- | --- | --- | --- | --- | --- | --- | --- | --- |
| CC1CCC(C(C)C)C(O)C1 (centres undefined) | -1.68 | inactive | inactive | – | – | – | – | – | – |
| COc1ccc(-c2nc3c(c(SCC(=O)Nc4ccc(C(=O)O)cc4)n2)Cc2ccccc2O3)cc1 | – | – | – | 3.26 µM (active) | 4.23 µM (active) | 7.64 µM (active) | inactive | 2.67 µM (active) | 3.04 µM (active) |
